High-throughput results (PubChem)
VCAM1 TNFa pot = TNF alpha stimulated VCAM1 expression potentiation. activation, % at 2 µM. 0.19% of 93,000 active. HUVEC TNFa-stimulated VCAM-1 immunofluorescence, high-content imaging; scaled per plate to unstimulated/TNFa-only wells. AID 808;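 active = activation above the screen mean plus 3 SD, with well images confirming the hit on visual review, cut at about 28% in these data, passing the limit was not always enough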;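 also: signal is the number of cytoplasmic VCAM-1 stained grains per positive cell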
* hit, by the source's call. The list is a sample of the results.

SMILES	VCAM1 TNFa pot
O=S(=O)(NCc1ccco1)c1ccc(S(=O)(=O)N2CCCCC2)cc1	-4
Cc1ccc(S(=O)(=O)N2CCCC(C(=O)NCCc3ccc4c(c3)OCO4)C2)cc1 (stereo not drawn)	-1
O=C(O)CCCC(=O)Nc1ccccc1C(=O)O	2
NC(=O)c1cccc(S(=O)(=O)N2CC(c3ccccc3)CC2=O)c1 (stereo not drawn)	-1
CN1CCN(c2ncccc2S(=O)(=O)N2CCCCC2)CC1	14
CCOC(=O)C1CCN(Cc2c(F)cccc2Cl)CC1	7
CCc1nnc(NC(=O)c2cc3c(s2)CCCCC3)s1	9
Cc1ccc(SCC(=O)NCc2cccnc2)cc1	-8
Cc1ccc(C(=O)Nc2nncs2)cc1S(=O)(=O)N1CCOCC1	-22
N#Cc1c2c(c(NCc3cccnc3)n3c1nc1ccccc13)CCC2	-3
COC(=O)C(NC(=O)c1ccc(C)cc1)(Nc1cccc(C)n1)C(F)(F)F (stereo not drawn)	-17
CCOc1ccc(C=O)cc1CN1CCCCC1	-95
Cc1ccc(-n2c(N)c(C(=O)NCc3cccnc3)sc2=S)cc1	-6
COc1ccc(/C=N\NS(=O)(=O)c2ccc(Cl)cc2)cc1COc1ccccc1[N+](=O)[O-]	2
N#Cc1cc2c(=O)n3ccccc3nc2n(CC2CCCO2)c1=N (stereo not drawn)	47*
Cc1ccc(-n2c(SCc3cc(=O)n4ccsc4n3)nnc2-c2cccnc2)c(C)c1	-2
CCCSc1ncnc2c1oc1ccccc12	2
Cc1ccc(S(=O)(=O)Nc2ccc(S(=O)(=O)N3CCCC3)cc2)cc1	3
Clc1ccc(CSc2cc3c(nn2)-c2ccccc2CC3)cc1	-10
O=C(NCCCN1CCCC1=O)c1cccc(N2CCCC2=O)c1	-2
COc1ccccc1CC(=O)N1CCCc2ccccc21	-19
CCOC(=O)Cc1nnc(NC(=O)CC)s1	-1
CCOC(=O)c1cc2cc3ccccc3cc2[nH]1	22
O=C(CSc1nnnn1-c1ccccc1Cl)Nc1ccc2c(c1)OCCO2	-2
O=C(NCc1ccco1)c1n[nH]c(=O)c2ccccc12	-5
SMILES	VCAM1 TNFa pot
CCN(CC)c1ccc2c(c1)OC(N)=C(C#N)C2c1cccnc1 (stereo not drawn)	-39
O=C(Oc1csc(=S)n1C(=O)c1ccccc1)c1ccccc1	-98
CS(=O)(=O)N(CC(=O)NCc1ccncc1)Cc1ccc(Cl)cc1	-15
CCOC(=O)C1CCN(c2c(NCCCN(CC)c3ccccc3)c(=O)c2=O)CC1	-24
Cc1cc(NC(=O)C2CCN(S(=O)(=O)Cc3ccccc3)CC2)ccc1-n1cnnn1	-10
COc1ccc(CN2CCN(S(=O)(=O)c3ccccc3)CC2)c(OC)c1	6
CCOC(=O)C(O)(CC(=O)c1ccc(OC)cc1)C(F)(F)F (stereo not drawn)	5
COc1ccc2c(c1)c1c(n2C(C)=O)C(OC(C)=O)=NCC1	-6
CC12CN3CC(C)(CN(C1)C3c1ccc(Br)cc1)C2 (stereo not drawn)	-2
CCN(CC)S(=O)(=O)c1cc([N+](=O)[O-])ccc1NNC(=O)Nc1ccc(Cl)c(Cl)c1	-23
CCNC(=S)NS(=O)(=O)c1ccc(Cl)cc1	6
CCOC(=O)N1CCC(n2c(=S)[nH]c3cc(OC)c(OC)cc3c2=O)CC1	1
Cc1nnc(NC(=O)CSc2nccn2C)s1	6
COC(=O)CSC(C(=O)Nc1ccc(C)c(C)c1)c1ccccc1 (stereo not drawn)	-1
O=c1c(C=Nc2ccc(Cl)cc2)c[nH]n1-c1cccc(Cl)n1	2
O=C(CNC(=O)c1ccco1)OCc1ccc(Cl)cc1	-23
COc1ccc(CCNC(=O)C2CCN(S(=O)(=O)N3CCCCCC3)CC2)cc1OC	3
O=C(O)c1ccccc1C(=O)N1CC=C(c2ccccc2)CC1	5
COc1ccc(CNC(=O)COC(=O)C2=COCCO2)cc1	-9
Cc1ccc(-c2nnc(SCC(C)C)n2C)cc1	-8
Oc1ccc(-n2cnnn2)cc1	-5
O=C(Nc1ccccc1)N1CCCc2ccccc21	10
CCOC(=O)N1CCC(NC(=O)c2ccc(CS(=O)(=O)c3ccc(OC)cc3)o2)CC1	-85
COc1ccc(S(=O)(=O)N(C)CC(=O)N2CCN(c3ccc(F)cc3)CC2)cc1OC	4
COc1ccc(-c2c3c(nc4sc5c(Cl)nc(C)nc5c24)CCC3)cc1	2
O=C(NCC1COc2ccccc2O1)c1cc2ccccc2o1 (stereo not drawn)	-16
CC1(C)N=C(/C=N/O)CN1O	-23
COC(=O)[C@H](Cc1ccccc1)NC(=O)N1CCN(Cc2ccccc2)CC1	-6
O=C(c1cn(-c2ccccc2)nc1-c1cccs1)N1CCN(c2ccccn2)CC1	-6
COC(=O)NNC(=O)c1ccccc1C	6
